Experimental data: PubChem BioAssay (EPA / NIEHS)
The source holds several records for some structures; these can differ, active in one and inactive in another. Activity calls are given as the source filed them. Rule for the calls: active = hit-call score of the fitted dose curve at least 0.9, where 1 is the maximum; inactive = score below 0.9.

Experiment: ATG_DR4_LXR_CIS: Attagene CIS-FACTORIAL HepG2 Assay for human Liver X Receptor (LXR), DR4 submotif (AID 2282929)
Settings: HepG2 Attagene DR4 cis-reporter, mRNA transcription; actives raise or lower the signal
Experimental: ATG_CIS is a cell-based, multiplexed-readout assay that uses HepG2, a human liver cell line, with measurements taken at 24 hours after chemical dosing in a 24-well plate.ATG_DR4_LXR_CIS is one of 52 assay component(s) measured or calculated from the ATG_CIS assay. It is designed to make measurements of mRNA induction, a form of inducible reporter, as detected with fluorescence intensity signals by Reverse transcription polymerase chain reaction (RT-PCR) and Capillary electrophoresis technology.Data from the assay component ATG_DR4_LXR_CIS was analyzed into 1 assay endpoint. This assay endpoint, ATG_DR4_LXR_CIS, was analyzed with bidirectional fitting relative to DMSO as the negative control and baseline of activity. Using a type of inducible reporter, measures of mRNA for gain or loss-of-signal activity can be used to understand the reporter gene at the transcription factor-level as they relate to the gene NR1H2 and NR1H3. Furthermore, this assay endpoint can be referred to as a primary readout, because this assay has produced multiple assay endpoints where this one serves a reporter gene function. To generalize the intended target to other relatable targets, this assay endpoint is annotated to the nuclear receptor intended target family, where the subfamily is non-steroidal.
Human liver HepG2 cells are transiently transfected with multiple reporter transcription units (MRTUs) in 6-well plates using FuGene 6 reagent (Roche; 3 ml FuGene/1 mg DNA). The MRTU constructs are regulated by a cis-regulating element (promoter). […] A major difference between the CIS and TRANS system is that in CIS activities of endogenous TFs are measured, whereas the TRANS assay evaluates changes in activities of exogenous, chimeric NR-Gal4 proteins. […] At the end of 24 hour incubation, total RNA was isolated using TriZol reagent (Invitrogen). The isolated RNA is then reverse-transcribed using oligo(dT) primer and Mo-MLV reverse transcriptase (Invitrogen) with DNAse I (Ambion) treatment for 30 min. The one-tenth of the produced cDNA was amplified by PCR using Taq DNA polymerase (Invitrogen) and two reporter sequence-specific primers. The PCR products were fluorescently labeled by primer extension with 6-arboxyfluorescein (6-FAM) 5'-labeled reporter sequence-specific primer (2 min at 95 C, 20 s at 68 C and 10 min at 72 C) and these products were digested with 5U of HpaI (New England Biolabs) for 2h at 37 C. The fragments were purified using Qiaquick PCR columns (Qiagen), analyzed on an ABI 3130xL genetic analyzer (Applied Biosystems) with peak positions identified by using a set of X-rhodamine (ROX)-labeled MapMarker1000 molecular weight standards (BioVentures). The raw capillary electrophoresis data was processed using Attagraph software (Attagene).
For `O=C(OCCOCCOCCOC(=O)c1ccccc1)c1ccccc1`, the outcome was “inactive”. In the case of `O=C(C=Cc1ccccc1)OCC=Cc1ccccc1`, the AC50 is reported as 24.3 µM (active). For `c1ccc(B(c2ccccc2)c2ccccc2)cc1`, the AC50 was 34.2 µM (active). In the case of `O=C(O)C(F)(F)C(F)(F)C(F)(F)C(F)(F)F`, the outcome is reported as “inactive”. For `CC(Cc1ccc(O)c(O)c1)C(C)Cc1ccc(O)c(O)c1` (stereo not given), the outcome was “inactive”. For `CC(=O)Nc1ccc(N=Nc2cc(C)ccc2O)cc1`, the outcome was “inactive”. In the case of `FC(F)(Br)C(F)(F)C(F)(F)C(F)(F)C(F)(F)C(F)(F)Br`, the outcome is reported as “inactive”. For `COC(=O)C1CCC(C(=O)OC)CC1` (stereo not given), the outcome was “inactive”. For `FC(F)(F)C(F)(F)C(F)(F)C(F)(F)C(F)(F)C(F)(F)C(F)(F)C(F)(F)F`, the outcome was “inactive”. With `C=CC(F)(F)C(F)(F)C(F)(F)C(F)(F)C(F)(F)C(F)(F)C(F)(F)C(F)(F)F` the outcome was “inactive”. For `CCCCCCCCCCCCCCCC[N+](C)(C)Cc1ccccc1`, the AC50 was 24.9 µM (active). In the case of `O=S(=O)(O)C(F)(F)C(F)(F)C(F)(F)C(F)(F)C(F)(F)C(F)(F)C(F)(F)F`, the AC50 is reported as 29.7 µM (active) and the outcome is reported as “inactive”. With `CC/C=C\CCOC(=O)c1ccccc1` the outcome was “inactive”. With `CCC(=O)OCCc1ccccc1` the outcome was “inactive”. For `CC(C)(C)C(=O)CC(=O)C(F)(F)C(F)(F)C(F)(F)F`, the outcome was “inactive”. For `NC(=O)C(F)(F)C(F)(F)C(F)(F)C(F)(F)F`, the outcome was “inactive”. In the case of `CS(C)(=O)=O`, the outcome is reported as “inactive”. With `CCCCCC=O` the outcome was “inactive”. For `OCCCC(F)(F)C(F)(F)C(F)(F)C(F)(F)C(F)(F)C(F)(F)C(F)(F)F`, the AC50 was 35.6 µM (active) and the outcome was “inactive”. In the case of `C(=C(c1ccccc1)c1ccccc1)c1ccccc1`, the AC50 is reported as 59 µM (active). In the case of `CC/C=C\CCOC(C)=O`, the outcome is reported as “inactive”. In the case of `C#C[C@]1(O)CC[C@H]2[C@@H]3CCc4cc(OC)ccc4[C@H]3CC[C@@]21C`, the outcome is reported as “inactive”. For `O=C(O)C(F)(F)C(F)(F)F`, the outcome was “inactive”. With `O=C(O)C(F)(F)C(F)(F)C(F)(F)C(F)(F)C(F)(F)C(F)(F)C(F)(F)C(F)(F)C(F)(F)C(F)(F)C(F)(F)C(F)(F)C(F)(F)F` the outcome was “inactive”. With `CCO[Si](CCC(F)(F)C(F)(F)C(F)(F)C(F)(F)C(F)(F)C(F)(F)F)(OCC)OCC` the outcome was “inactive”. In the case of `FC(F)(F)C(F)(F)C(F)(F)CI`, the outcome is reported as “inactive”. In the case of `OCC(F)(F)C(F)(F)C(F)(F)C(F)F`, the outcome is reported as “inactive”. With `Nc1ccc(S(=O)(=O)Nc2nccs2)cc1` the outcome was “inactive”. With `CCCCOc1ccc(N)cc1` the outcome was “inactive”. In the case of `C1COCCN1`, the outcome is reported as “inactive”. For `OCC(F)(F)C(F)(F)C(F)(F)C(F)(F)C(F)(F)C(F)F`, the outcome was “inactive”. In the case of `FC(F)(F)C(F)(F)C(F)(F)C(F)(F)C(F)(F)C(F)(F)CCS`, the outcome is reported as “inactive”. With `Cc1ccc(S(=O)(=O)NCl)cc1` the outcome was “inactive”. With `Cc1ccc(S(=O)(=O)OCC(F)(F)C(F)(F)C(F)(F)C(F)(F)C(F)(F)C(F)F)cc1` the outcome was “inactive”. In the case of `OCC(F)(F)C(F)(F)C(F)(F)C(F)(F)C(F)(F)C(F)(F)F`, the outcome is reported as “inactive”. In the case of `O=C(O)C(F)(OC(F)(F)C(F)(OC(F)(F)C(F)(F)C(F)(F)F)C(F)(F)F)C(F)(F)F` (stereo not given), the outcome is reported as “inactive”. With `C=C(C)C(=O)OCC(F)(F)C(F)(F)C(F)(F)F` the outcome was “inactive”. In the case of `Nc1ccc([N+](=O)[O-])cc1O`, the outcome is reported as “inactive”.
